Results as given in PubChem BioAssay AID504339 (National Center for Advancing Translational Sciences (NCATS), 2011).
In all, about 390,000 compounds went through this assay and about 17,000 (4.4%) were called active. About 8% were inconclusive and are not listed. Shown is part of a subset that was picked to be rich in actives. Values without a mark were called inactive. Calls come from the whole dose curve; as a rule, active = well fitted inhibition curve with a large enough effect; inconclusive = small, poorly fitted or top-dose-only effect; inactive = no such curve, though single readings can be large or run the other way.

Target: Lysine-specific demethylase 4A (Homo sapiens) (UniProt O75164)
Assay: qHTS Assay for Inhibitors of JMJD2A-Tudor Domain; note: nearly all actives have a fitted effect of over 50% in size
Settings: AlphaScreen JMJD2A-Tudor / H3K4me3 peptide binding; series mostly up to 114 µM; activity change, negative = inhibition: at the top concentration
% is set by controls: 0 for no effect and ±100 for the full control effect; potency is the fitted concentration of half-maximal effect.

Lysine-specific demethylase 4A (Homo sapiens), sequence (O75164 whole entry, looked up, the tested form may be a part): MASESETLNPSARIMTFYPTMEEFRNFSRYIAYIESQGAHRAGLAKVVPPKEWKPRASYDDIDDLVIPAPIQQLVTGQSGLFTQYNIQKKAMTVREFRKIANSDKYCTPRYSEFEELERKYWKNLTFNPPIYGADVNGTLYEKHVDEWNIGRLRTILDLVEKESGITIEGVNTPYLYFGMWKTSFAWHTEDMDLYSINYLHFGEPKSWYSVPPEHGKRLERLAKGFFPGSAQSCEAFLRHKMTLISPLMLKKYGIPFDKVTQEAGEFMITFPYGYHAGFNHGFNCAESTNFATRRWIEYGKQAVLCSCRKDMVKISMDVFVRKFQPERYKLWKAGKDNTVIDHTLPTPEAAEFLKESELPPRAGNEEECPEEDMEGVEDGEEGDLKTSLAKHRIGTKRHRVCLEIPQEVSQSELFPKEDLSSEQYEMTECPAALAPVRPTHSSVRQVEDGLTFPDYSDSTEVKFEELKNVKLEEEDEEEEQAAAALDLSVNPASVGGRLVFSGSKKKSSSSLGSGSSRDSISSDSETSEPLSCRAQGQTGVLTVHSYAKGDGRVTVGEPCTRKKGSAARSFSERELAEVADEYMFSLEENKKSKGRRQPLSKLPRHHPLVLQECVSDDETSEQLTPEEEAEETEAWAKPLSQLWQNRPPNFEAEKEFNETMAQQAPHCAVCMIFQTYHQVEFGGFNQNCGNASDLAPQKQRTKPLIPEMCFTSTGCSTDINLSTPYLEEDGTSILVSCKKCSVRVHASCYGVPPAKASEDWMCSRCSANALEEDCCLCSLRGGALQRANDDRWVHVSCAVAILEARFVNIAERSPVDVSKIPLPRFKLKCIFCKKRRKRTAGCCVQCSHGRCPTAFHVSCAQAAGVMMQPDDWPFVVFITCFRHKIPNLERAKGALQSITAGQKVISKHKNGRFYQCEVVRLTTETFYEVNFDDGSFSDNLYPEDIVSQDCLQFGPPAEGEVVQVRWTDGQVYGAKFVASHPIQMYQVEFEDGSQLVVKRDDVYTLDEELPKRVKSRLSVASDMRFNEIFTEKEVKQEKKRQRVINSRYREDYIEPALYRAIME

| Structure (SMILES) | activity change, negative = inhibition | Potency |
| --- | --- | --- |
| Cc1ccccc1CNC(=O)CSc1nnc(C)c2c(C)n(-c3ccccc3)nc12 | -0.345% |  |
| O=C(COc1ccc(Cl)cc1Cl)N/N=C/c1ccccn1 | 6.74% |  |
| O=C(c1ccc(F)cc1)N1CCC(n2nnc3ccccc32)CC1 | -0.369% |  |
| COc1ccc(OCC(=O)NNC(=O)C2CCC2)cc1 | 3.76% |  |
| CCNC(=S)NNC(=O)C1CCN(Cc2ccccc2)CC1 | -11% |  |
| CCCCN1CC(c2nc3ccccc3n2CCCCOc2ccc(C)cc2C)CC1=O (stereo not given) | -5.96% |  |
| Cc1cccc(NC(=O)c2cccc(S(=O)(=O)N3CCCC3)c2)n1 | 2.07% |  |
| Cc1nn(C(C)C(=O)NCCc2ccccc2)c(=O)c2c1sc1ccccc12 (stereo not given) | -21.9% |  |
| COc1ccc(NC(=O)CSc2nc3ccccc3n2CC(=O)N2CCCCC2C)cc1 (stereo not given) | -25.8% |  |
| CCOc1ccc(NC(=O)C(=O)NCCc2csc3nc(-c4ccccc4F)nn23)cc1 | -16% |  |
| Cc1c(NS(=O)(=O)c2ccc(NC3CCCC3)c([N+](=O)[O-])c2)c(=O)n(-c2ccccc2)n1C | -19.9% |  |
| O=C(O)c1n[nH]nc1-c1ccccc1 |  | 4.47 µM (active) |
| COc1ccccc1N1CCN(Cc2cc(OC)c3c(c2)OCO3)CC1 | -27.9% |  |
| Cc1ccc(NC(=O)Cn2c(=O)n(-c3ccccc3)c(=O)c3c4c(sc32)CCCC4)cc1 | -2.39% |  |
| CSc1nnc(SCc2nc3sc(C(=O)O)c(C)c3c(=O)[nH]2)s1 |  | 12.6 µM (active) |
| CCOc1ccc(C2C(C(=O)Nc3ccc(Cl)cc3)=C(C)Nc3nc(C(F)(F)F)nn32)cc1 (stereo not given) | -9.21% |  |
| CC(=O)N1CCN(C(=O)c2cc(-c3ccc(C)o3)nc3ccccc23)CC1 | -10.9% |  |
| CC(C(=O)NC1CCS(=O)(=O)C1)N1C(=O)/C(=C/c2ccc(Cl)cc2)SC1=S (stereo not given) |  | 56.2 µM (active) |
| COc1ccc(CCNc2nc(-c3ccc(Cl)cc3)cc(C(F)(F)F)n2)cc1OC | 8.53% |  |
| COc1ccccc1CNc1nccn(-c2ccc(F)cc2)c1=O | -23.1% |  |
| Cc1ccc(-n2c(-c3ccc(Cl)cc3)n[nH]c2=S)cc1 |  | 50.1 µM (active) |
| O=C(Cn1cnc2c(OCc3ccccc3)ncnc21)NCCCn1ccnc1 | -13.8% |  |
| Cc1ccc(-n2c(=O)c3cccnc3n2CC(=O)NCc2ccc(F)cc2)cc1C | 3.75% |  |
| O=[N+]([O-])c1ccc(S(=O)(=O)N2CCN(c3nc(-c4ccccc4)nc4ccccc34)CC2)cc1 | -12.1% |  |
| COc1ccccc1-n1cn[nH]c1=S |  | 25.1 µM (active) |

| Structure (SMILES) | activity change, negative = inhibition | Potency |
| --- | --- | --- |
| COc1ccc(-c2nc(SCC(=O)N3CCCCC3C)n[nH]2)cc1 (stereo not given) | -1.3% |  |
| NC(=O)C1CCN(Cc2nc3c(Br)cc(Br)cc3c(=O)[nH]2)CC1 |  | 3.16 µM (active) |
| OC(COCc1ccco1)CN1CCN(c2ccccc2)CC1 (stereo not given) |  | 2.51 µM (active) |
| O=C(CC(=O)N/N=C\c1ccc(F)cc1)NCCc1ccccc1 | 4.75% |  |
| COCCN(Cc1ccco1)C(=O)Cn1ncc2c([nH]c3ccccc32)c1=O | -21.5% |  |
| Cc1cc2c(cc1C)C(c1cccc(OC(C)C)c1)CC(=O)N2 (stereo not given) | -5.14% |  |
| CC1=C(C(=O)OCc2ccc(C)cc2)C(c2ccccc2Cl)CC(=O)N1 (stereo not given) | -19.2% |  |
| CC(NS(=O)(=O)c1ccc(OCC(=O)N2CCCC2)cc1)c1ccccc1 (stereo not given) | -20% |  |
| Cc1cccc(C(=O)N2CCc3c([nH]c4ccccc34)C2CC(C)C)n1 (stereo not given) | -29.9% |  |
| Cc1ccc(CSc2nnc(-c3cnccn3)n2C)cc1 | -8.62% |  |
| CC(=O)c1c(C)n(S(=O)(=O)c2ccc(Cl)cc2)c2ccc(NS(=O)(=O)c3ccc(Cl)cc3)cc12 | -18% |  |
| CCc1ccc(Nc2n[n+](-c3ccccc3)c(-c3cccc(Cl)c3Cl)s2)cc1 |  | 56.2 µM (active) |
| CC1CCCCN1S(=O)(=O)CCNC(=O)c1ccccc1 (stereo not given) | -2.72% |  |
| CC1CCCCN1S(=O)(=O)c1ccc(C(=O)Nc2nnc(-c3cccs3)o2)cc1 (stereo not given) | -1.53% [at 11.4 µM] |  |
| COc1ccc(N2CCN(C(=O)CN3C(=O)COc4ccccc43)CC2)cc1 | -15% |  |
| Cc1ccc(CN2COc3cc(C)c4c(oc(=O)c5ccccc54)c3C2)cc1 | -22.6% |  |
| O=C(Nc1ccc2c(c1)OCO2)c1cc(-c2cccc(Cl)c2)on1 | -10.6% |  |
| CCC1CCCCN1C(=S)Nc1ccc(S(=O)(=O)Nc2ncccn2)cc1 (stereo not given) |  | 100 µM (active) |
| Cc1ccc(-c2onc(C)c2C)cc1S(=O)(=O)Nc1ccccn1 | -2.92% |  |
| Cc1ccc(NC(=O)C2CCN(S(=O)(=O)c3cc(-c4noc(C)n4)ccc3C)CC2)c(C)c1 | -6.67% |  |
| CCCN1CCN(CCCNC(=O)Cn2nc(CC)n3c(cc4occc43)c2=O)CC1 | -16.1% |  |
| COc1ccc(-c2c(C)nn3c(N4CCC(C(=O)NCCC(C)C)CC4)cc(C)nc23)cc1OC | 0.337% |  |
| CCc1ccc(S(=O)(=O)Nc2ccc(C)c(NS(C)(=O)=O)c2)cc1 | 8.31% |  |
| Cc1ccc(S(=O)(=O)N2CCCC(C(=O)N3CCN(C)CC3)C2)cc1 (stereo not given) |  | 2.82 µM (active) |
| Cc1cn(C)c(CC(=O)NCc2ccc(Cl)cc2)c1C(=O)O | -24.7% |  |

| Structure (SMILES) | activity change, negative = inhibition | Potency |
| --- | --- | --- |
| CCN1CCC2(CC1)N=C(c1ccc(F)cc1)C(=S)N2C(=O)c1ccc(C)cc1 |  | 31.6 µM (active) |
| COc1ccc(CCNC(=O)C(=O)NCC(c2ccco2)S(=O)(=O)c2cccs2)cc1OC (stereo not given) | -2.6% |  |
| CC(C)(C)OC(=O)C1=C(CO)CS[C@@H]2[C@H](NC(=O)Cc3ccccc3)C(=O)N12 | -6.16% |  |
| CCOC(=O)c1cc2c(=O)n3ccccc3nc2n(CCCOC)c1=NC(=O)C(C)Oc1ccccc1 (stereo not given) | -18.1% |  |
| CCOc1ccc(CCNC(=O)CN(c2ccc(C)cc2)S(=O)(=O)N(C)C)cc1OCC | -2.98% |  |
| COc1cc(NS(=O)(=O)c2cccs2)cc(OC)c1 | -5.12% |  |
| COc1ccccc1OCCCCCCN1CCN(C)CC1 | -32.2% |  |
| CCC(CC)NC(=O)/C=C/c1cccc([N+](=O)[O-])c1 | 6.03% [at 57.1 µM] |  |
| C=CCO/N=C/C1=C(O)C(C(=O)OC)C(C)(C)CC1=O (stereo not given) |  | 79.4 µM (active) |
| CC(C)CCN(C(=O)Nc1ccc(Cl)c(Cl)c1)C(C)c1cccs1 (stereo not given) | -10.7% |  |
| Cc1cc(NC(=O)CCC(=O)N(CC(=O)NCC2CCCO2)c2ccccc2)no1 (stereo not given) | -10.2% |  |
| O=C(CSCc1cnn(-c2ccccc2)c1-n1cccc1)NCc1ccc(Cl)cc1 | -6.62% |  |
| COc1ccc(NC(=O)c2ccc3nc(C(C)C)oc3c2)cc1OC | -1.92% |  |
| Cc1ccc(NC(=S)NCCc2ccc(Cl)cc2)c(C)c1 | -19.4% |  |
| Fc1ccc(-n2ncc3c(Nc4ccc(Oc5ccccc5)cc4)ncnc32)cc1 | -4.89% |  |
| O=C(N/N=C/c1cccc(OC(=O)c2ccc([N+](=O)[O-])cc2)c1)c1cccnc1 | -9.12% |  |
| COc1ccccc1-c1noc(-c2ccc(NCc3ccccc3)c([N+](=O)[O-])c2)n1 | -24.2% |  |
| Cc1nc2nc(NCc3cccc(Br)c3)[nH]n2c(=O)c1Cc1ccccc1 | -9.38% |  |
| Cc1cc2nn(-c3ccc(Cl)cc3)nc2cc1NC(=O)C(C)C | -3.59% |  |
| COC(=O)c1ccccc1NC(=O)c1ccc(C#N)cc1 | -6.85% |  |
| COC(=O)c1scc(-c2ccccc2)c1S(=O)(=O)Nc1ccccc1 | -4.81% |  |
| Cc1ccc2c(c1)C1CN(C)CCC1N2S(=O)(=O)c1cccc(F)c1 (stereo not given) | -12.8% |  |
| COc1ccc(CN2CCCC(C(=O)N3CCCCC3)C2)cc1 (stereo not given) |  | 79.4 µM (active) |
| COc1ccccc1NC(=O)C(=O)c1cc(C)n(-c2ccccc2F)c1C | -23.5% |  |
| Cc1nn(Cc2ccc(F)cc2)c(C)c1NC(=O)c1cc(CC(C)C)on1 | -9.56% |  |

| Structure (SMILES) | activity change, negative = inhibition | Potency |
| --- | --- | --- |
| CCCCNC(=O)CSc1nccn1Cc1ccccc1 | -23.6% |  |
| Cc1ccc(CN2CCCn3nc(C(=O)NCc4ccccc4Cl)cc3C2=O)cc1 | -22.8% |  |
| Cc1cccc(-n2ccnc2SCC(=O)Nc2cc(C(F)(F)F)ccc2Cl)c1 | -32.9% |  |
| O=C(NNC(=O)c1cccnc1)Nc1ccccc1 | -1.69% |  |
| COc1cccc(NC(=O)CN(C)C(=O)/C=C/c2cn(-c3ccccc3)nc2-c2cccs2)c1 | -21.9% |  |
| CCOC(=O)C1(CCOc2ccccc2)CCN(Cc2ccc(C#CCCO)cc2)CC1 | -15.1% |  |
| CCCn1ccc2c(OCC(=O)NCc3ccc(F)cc3)cccc2c1=O | 4.22% |  |
| Cc1ccc2c(c1)C1CN(C)CCC1N2S(=O)(=O)c1ccc(Oc2ccc([N+](=O)[O-])cc2)cc1 (stereo not given) |  | 22.4 µM (active) |
| Cc1ccc(NC(=O)C(Cc2ccccc2)NS(=O)(=O)c2ccc3c(c2)oc(=O)n3C)cc1C (stereo not given) | -19.5% |  |
| CSc1ccc(/C=N/N2CCN(Cc3ccccc3Cl)CC2)cc1 |  | 25.1 µM (active) |
| COc1cc(/C=N\NC(=O)C2C(=O)NCC2c2ccccc2)cc(OC)c1O (stereo not given) | -6.9% |  |
| Cc1cccc(N2CCN(C(=O)c3ccccc3NC(=O)C3CCCCC3C(=O)O)CC2)c1 (stereo not given) | -8.22% |  |
| Cc1cc(Cl)ccc1OCC(=O)N(Cc1ccc(N(C)C)cc1)C1CCS(=O)(=O)C1 (stereo not given) |  | 50.1 µM (active) |
| O=C(CSc1nccn1Cc1ccc(F)cc1)NCc1ccccc1 | -8.06% |  |
| COC(=O)c1c(NC(=O)CCCOc2ccccc2)sc2c1CCC(C)C2 (stereo not given) | 37.4% |  |
| COc1ccc(NC(=O)CSC2=Nc3ccccc3C3=NC(CC(=O)NCc4ccccc4OC)C(=O)N23)cc1Cl (stereo not given) | -8.22% |  |
| COC(=O)c1cc(S(=O)(=O)N2CCN(c3cc(Cl)ccc3C)CC2)c[nH]1 | -12.8% |  |
| COc1ccc(NC(=O)C2CCCN(S(=O)(=O)c3c(C)[nH]c(=O)[nH]c3=O)C2)c(OC)c1 (stereo not given) | 5.82% |  |
| COc1cccc(/C=N\NC(=O)C2=NNC(=O)C2C)c1O (stereo not given) |  | 56.2 µM (active) |
| COc1ccccc1NC(=O)CSC1=Nc2ccccc2C2=NC(CC(=O)NCc3cccs3)C(=O)N12 (stereo not given) | -15.7% |  |
| CC1=NOC(=O)/C1=C\c1ccccc1 |  | 25.1 µM (active) |
| CCN(CC)CCn1c2c(c(SCC(=O)Nc3nc4ccccc4s3)nc1=O)CCCC2 | -13.8% |  |
| CCOC(=O)c1cc(OC(=O)c2ccccc2Cl)n(-c2ccccc2)n1 | -17.1% |  |
| Cc1oc(-c2ccccc2Cl)[n+]([O-])c1C | -11.7% |  |
| O=C(NCCc1ccccc1)c1ccc2c(c1)N(Cc1ccccc1)C(=O)c1ccccc1S2(=O)=O | -19.2% |  |
